Only some compounds are listed: those with a hit (about 2.4% of all), similar ones and a draw of the others.
TGFb inhibitor: inhibitors of TGF-b signaling | HepG2 CAGA-GFP TGF-b/SMAD3 reporter, GFP fluorescence, 18 h; TGF-beta stimulated, 500 pg/mL final | Potency, µM (top dose mostly 46.1 µM), without a hit: top-dose activity, negative = inhibition, most hits filed as inhibitors | 410,000 tested, 1.2% active | AID 588855; further: on the % scale 0 is the no-effect control and ±100 the full control effect; nearly all actives have a fitted effect of over 65% in size
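Inhibition of TGF-beta-driven CAGA-GFP reporter expression in HEPG2 cells is measured by cellular GFP fluorescence after 18 h stimulation with 500 pg/mL recombinant TGF-beta in 1% FBS medium at 37 degrees C.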
S2 tox: cell viability loss in ATXN counter-screen; 400,000 tested, 0.49% active; AID 651635; Potency, µM (top dose mostly 56.7 µM), actives largely listed as cytotoxic; S2 cells (HEK-293 line with an ATXN2-luciferase reporter) viability, CellTiter-Fluor protease fluorescence, 24 h; further: nearly all actives have a fitted effect of over 40% in size
Apoferritin bind: binds horse apoferritin like a general anesthetic; P02791; apoferritin/1-aminoanthracene competitive binding, fluorescence; Potency, µM (doses to about 77.5 µM), without a hit: at the top dose activity change, negative = displacement, usual class: inhibitors; 350,000 tested, 0.074% active; AID 485281; further: on the % scale 0 is the no-effect control and ±100 the full control effect; nearly all actives have a fitted effect of over 20% in size
Target sequence (P02791 2-175 limits assumed): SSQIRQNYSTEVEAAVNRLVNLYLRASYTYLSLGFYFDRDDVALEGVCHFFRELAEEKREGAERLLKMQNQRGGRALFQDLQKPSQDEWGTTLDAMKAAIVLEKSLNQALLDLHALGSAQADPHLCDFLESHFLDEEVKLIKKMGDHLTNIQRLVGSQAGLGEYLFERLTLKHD
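Read-out: endpoint 1-AMA fluorescence, excitation 380 nm and emission 535 nm, after compounds sit 10 min at room temperature with 10 uM horse-spleen apoferritin in 50% saturated 1-AMA/PBS. Values come from four-parameter Hill fits.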
HepG2 tox-1: kills HepG2 cells in TGF-b inhibitor counter-screen | AID 588856 | Potency, µM (titrated, usually from 46.1 µM), for inactives: at the highest dose activity change, negative = cytotoxicity, most hits filed as cytotoxic | HepG2 CAGA-GFP viability, ATP luminescence, 18 h | 410,000 tested, 0.76% active
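HepG2 CAGA-GFP cells (1000/well, DMEM with 1% FBS) received compound, then TGF-beta at 500 pg/mL final, and were incubated 18 hours at 37 degrees C. Viability was read by CellTiter-Glo luminescence. Media-only wells were set as complete cell-killing and DMSO as no toxicity.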
ATXN2 expr inh: inhibitors of ATXN2 expression | Potency, µM (highest dose often 57 µM), without a hit: at the top dose activity change, negative = inhibition, most hits filed as inhibitors | HEK-293 ATXN2-luciferase reporter, luminescence, 24 h | 360,000 tested, 0.72% active | AID 1745845; further: on the % scale 0 is the no-effect control and ±100 the full control effect; nearly all actives have a fitted effect of over 55% in size
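ATXN2-luciferase reporter cells (luciferase flanked by upstream and downstream ATXN2 gene portions) were treated 24 h at 37 °C with compounds at up to 57 uM. SteadyGlo luminescence gave expression; GF-AFC fluorescence gave viability.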
TGFb confirm: TGF-b pathway inhibition, cherry-pick retest; shares compounds with TGFb inhibitor; HepG2 CAGA-GFP TGF-b reporter, GFP fluorescence, 18 h; cells stimulated with TGF-beta, 500 pg/mL; Potency, µM (titrated, usually from 46.1 µM), for the others: at the highest dose activity, negative = inhibition, usual class: inhibitors; 1,600 tested, 63% active; further: on the % scale 0 is the no-effect control and ±100 the full control effect; nearly all actives have a fitted effect of over 65% in size
HepG2 tox-2: HepG2 cytotoxicity, TGF-b inhibitor counterscreen; Potency, µM (doses to about 46.1 µM), for the others: at the top dose activity, negative = cytotoxicity, most hits filed as inhibitors; 1,600 tested, 27% active; shares compounds with TGFb inhibitor; AID 720535; HepG2 CAGA-GFP viability, ATP luminescence, 18 h; cells stimulated with TGF-beta, 500 pg/mL; further: on the % scale 0 is the no-effect control and ±100 the full control effect; nearly all actives have a fitted effect of over 70% in size
CCL64 TGFb inh: blocks TGF-b signaling in CCL64 reporter cells | shares compounds with TGFb inhibitor | CCL64 CAGA-GFP reporter, TGF-b stimulated, GFP fluorescence, 18 h | Potency, µM (top dose mostly 46.1 µM), for inactives: at the highest dose activity, negative = inhibition, most hits filed as inhibitors | 1,600 tested, 41% active | AID 720536; further: nearly all actives have a fitted effect of over 65% in size
TGFb COP inh: validation of TGF-b inhibitors in HepG2 COP promoter reporter. HepG2 COP-GFP TGF-b reporter, GFP fluorescence, 18 h; cells stimulated by added recombinant TGF-beta. AID 720537. Potency, µM (doses to about 46.1 µM), for inactives: at the top dose activity, negative = inhibition, usual class: inhibitors. 1,600 tested, 3% active. shares compounds with TGFb inhibitor; further: nearly all actives have a fitted effect of over 70% in size
Numbers without * were called inactive; i = inactive; ? = inconclusive; . = no result shown; [ ] = dose if it differs, or a comment. The call rests on the fitted dose curve; in most records, active means well fitted curve in the direction sought with a large enough effect; inconclusive means small, poorly fitted or top-dose-only effect, or another doubt; inactive means no such curve, though single readings can be large; an effect the other way counts as inactive or inconclusive. Potency means the concentration at half of the fitted maximal effect.

SMILES	TGFb inhibitor	S2 tox	Apoferritin bind	HepG2 tox-1	ATXN2 expr inh	TGFb confirm	HepG2 tox-2	CCL64 TGFb inh	TGFb COP inh
O=C1C2=C(Nc3ccccc3SC2c2ccco2)c2ccccc21 (stereo not given)	0%	?	-6%	-30%	32%	.	.	.	.
C[C@H](CO)N1C[C@H](C)[C@H](CN(C)S(=O)(=O)c2cccs2)Oc2ccc(NC(=O)Nc3ccc4c(c3)OCO4)cc2CC1=O	?	?	.	2%	-24%	?	-24%	-16%	9%
COc1ccc(S(=O)(=O)NCC(c2cccnc2)N2CCN(Cc3ccccc3)CC2)cc1C (stereo not given)	-23%	i	-11%	-21%	-13%	.	.	.	.
Cc1ccc(OC(C)C(=O)Nc2ccncc2)cc1C (stereo not given)	10µM*	i	-12%	-61%	?	?	?	1%	40%
COc1cc(C(CCN2CCCC2)c2c(OC)cc(OC)c3c(-c4ccccc4)cc(=O)oc23)cc(OC)c1OC (stereo not given)	?	.	-17%	-78%	?	.	.	.	.
O=c1c(Cc2ccc(Cl)cc2Cl)c(O)ccn1Cc1ccc(Cl)cc1	11µM*	i	-3%	1%	-12%	?	?	?	24%
CCC(=O)N1CCN(c2ccc(NC(=O)c3ccc([N+](=O)[O-])o3)cc2Cl)CC1	7.9µM*	?	-23%	-87%	?	3.7µM*	9.2µM*	21µM*	-15%
CCNc1c(NS(=O)(=O)c2ccc([N+](=O)[O-])cc2)c(=O)oc2ccccc12	-1%	i	12%	2%	-38%	.	.	.	.
O=C1C(Cl)=C(NCCCO)C(=O)c2ccccc21	?	i	-18%	-95%	-37%	.	.	.	.
Oc1ccc(C[C@H]2CN([C@@H](Cc3ccc(O)cc3)CN3CCC[C@@H]3CN3C(=S)NC[C@@H]3Cc3ccccc3)C(=S)N2CC2CCCCCC2)cc1	10µM*	8.9µM*	.	-45%	10µM*	23µM*	?	8.2µM*	67%
CC[C@]12c3[nH]c4ccc(Cl)cc4c3CCN1C(=O)[C@@H](CC(=O)NCC13CC4CC(CC(C4)C1)C3)C[C@@H]2C(=O)N1CCN(C(=O)c2ccco2)CC1	13µM*	?	.	-2%	25µM*	12µM*	?	?	67%
CCOc1ccc(N(CC(=O)Nc2ccccc2OCC)S(=O)(=O)c2c(C)noc2C)cc1	5µM*	i	-8%	-12%	.	6.5µM*	8%	4.1µM*	-19%
COc1cc2oc(=O)cc(-c3ccc(-c4ccc(O)cc4)cc3)c2c(OC)c1OC	11µM*	?	-22%[110 µM]	-14%	?	18µM*	?	?	70%
O=C(Oc1ccc(NC2=C(Cl)C(=O)c3ccccc3C2=O)cc1)c1ccc([N+](=O)[O-])cc1	-9%	?	-2%	4%	.	.	.	.	.
CCN1CCN(Cc2ccc(NC(=O)c3cc(NC(=O)c4ccc5n[nH]nc5c4)cc(OC)c3)cc2C(F)(F)F)CC1	?	i	-16%	3%	9%	.	.	.	.
COc1ccc(NS(=O)(=O)c2cccc(NC(=O)CCC(=O)c3ccc(Cl)cc3)c2)cc1	10µM*	?	-12%	-23%	-15%	16µM*	?	?	46%
Cc1cc2nc(-c3ccccc3)c(CC(C)(C)C)n2c(C)c1Br	?	i	.	-29%	-11%	.	.	.	.
Cc1cc(Cl)c(S(=O)(=O)N2CCN(c3ccccn3)CC2)cc1OCC(=O)NC1CCCCC1	10µM*	?	11%	-22%	.	12µM*	?	-25%	16%
Nc1ncnc2c1ncn2[C@@H]1O[C@H](CO)[C@@H](O)[C@@H]1O	2%	i	.	22%	-20%	.	.	.	.
Cc1onc(-c2ccccc2Cl)c1C(=O)Nc1cccc(-c2cn3cccnc3n2)c1	?	i	-8%	0%	-10%	?	8%	-29%	1%
O=C(Oc1c(CN2CCOCC2)cc(Cl)c2cccnc12)c1ccccc1Br	3.2µM*	?	-5%	-136%	.	-11%	?	?	1%
O=C(NCC1CC1)c1ccc(Nc2nc3ccc(Br)cc3[nH]2)cc1	10µM*	?	-24%	-27%	-20%	?	?	?	52%
CCC1Oc2ccc(C)cc2N(CC(=O)N(Cc2ccc(C)o2)C2CCCC2)C1=O (stereo not given)	18µM*	i	-5%	3%	-4%	12µM*	-26%	?	-2%
Cn1c(CCCOc2ccc(Cl)cc2Cl)nnc1SCC(=O)Nc1cccc(F)c1	0%	i	-5%	-37%	1%	.	.	.	.
CCOC(=O)c1ccc2c(c1)nc(C1CCN(S(=O)(=O)c3cccs3)CC1)n2CC	?	?	0%	-17%	?	?	?	-10%	25%
SMILES	TGFb inhibitor	S2 tox	Apoferritin bind	HepG2 tox-1	ATXN2 expr inh	TGFb confirm	HepG2 tox-2	CCL64 TGFb inh	TGFb COP inh
O=C(c1ccc(F)cc1)C(CN1CCOCC1)c1ccccc1 (stereo not given)	3.5µM*	.	?	18µM*	?	7.3µM*	16µM*	3.7µM*	?
COc1ccc2[nH]c(C)c(C(=O)CNc3nccs3)c2c1	8%	.	.	14%	.	.	.	.	.
CCOC(=O)N(C)c1c(CC)nc2c(OCc3ccc(F)cc3)cccn12	-11%	i	.	2%	-29%	.	.	.	.
COc1cccc(CNC(=O)c2c(OC)cc(=O)n3c2CCN(C(=O)c2ccccc2Cl)CC3)c1	.	i	.	.	.	.	.	.	.
COc1ccccc1-n1cnc2cc(NCc3ccco3)ccc21	8.9µM*	?	?	-2%	17%	13µM*	-4%	21µM*	-19%
CN(C)c1ccc(/C=C2/SC(=O)N(CCN=C3NS(=O)(=O)c4ccccc43)C2=O)cc1	-20%	i	-4%	-44%	17%	.	.	.	.
CSCCC(NC(=O)C1CCC(C)CC1)C(=O)NCCN1CCC(C)CC1 (stereo not given)	-1%	i	-9%	-45%	-4%	.	.	.	.
CCSc1nn(CC(=O)Nc2ccc(C(=O)OC)cc2)c(N)c1S(=O)(=O)c1ccc(C)cc1	?	?	-8%	-13%	-36%	.	.	.	.
CN(C)CCCN(C(=O)COc1ccccc1)c1nc2ccc(F)cc2s1	18%	i	-11%	-2%	.	.	.	.	.

Screens from PubChem BioAssay.
